Compound activity deposited in PubChem by National Center for Advancing Translational Sciences (NCATS).
Most compounds without a hit are left out; they make up all but 1.3% or so of the library.
CCT modulator: cytosolic chaperonin activity modulation; activity change, % (test concentration not listed), hits read low; 360,000 tested, 0.3% active; purified chaperonin ATPase assay, HTRF ADP detection, 30 min; AID 651819; in the data active = activity change below about -30%
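First, chaperonin was dispensed at 40 nM or 20 nM final depending on batch activity. Next, compounds were pinned at 76 uM and ATP added at 10 uM. After 30 min at 37 °C, ADP detection reagents ran 30 min at ambient temperature.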
Akt phos inh: blocks phosphorylation of Akt; Neuro2A IGF-stimulated pAkt S473 HTRF, 20 min; active compounds read low; activity change, % for hits at 50 µM; 360,000 tested, 0.32% active; AID 651550; in the data active = activity change below about -80%; inconclusive = mostly about -51% to -80%
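Single-point screen (50 µM final compound) in Neuro2A cells stimulated 20 min with 6 nM IGF at 37 deg C. After lysis, Ser473-phosphorylated Akt read by HTRF (ex 330 nm, em 615/665 nm) as the 665/615 ratio.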
Six1-Eya2 blk: inhibitors of human Six1/Eya2 interaction. AlphaScreen GST-Six1/His-Eya2 binding, biochemical; active compounds read low. AID 651725. activity change, % (no concentration beside the values). 360,000 tested, 0.56% active. Q15475+O00167
Target sequence (O00167 whole entry, looked up): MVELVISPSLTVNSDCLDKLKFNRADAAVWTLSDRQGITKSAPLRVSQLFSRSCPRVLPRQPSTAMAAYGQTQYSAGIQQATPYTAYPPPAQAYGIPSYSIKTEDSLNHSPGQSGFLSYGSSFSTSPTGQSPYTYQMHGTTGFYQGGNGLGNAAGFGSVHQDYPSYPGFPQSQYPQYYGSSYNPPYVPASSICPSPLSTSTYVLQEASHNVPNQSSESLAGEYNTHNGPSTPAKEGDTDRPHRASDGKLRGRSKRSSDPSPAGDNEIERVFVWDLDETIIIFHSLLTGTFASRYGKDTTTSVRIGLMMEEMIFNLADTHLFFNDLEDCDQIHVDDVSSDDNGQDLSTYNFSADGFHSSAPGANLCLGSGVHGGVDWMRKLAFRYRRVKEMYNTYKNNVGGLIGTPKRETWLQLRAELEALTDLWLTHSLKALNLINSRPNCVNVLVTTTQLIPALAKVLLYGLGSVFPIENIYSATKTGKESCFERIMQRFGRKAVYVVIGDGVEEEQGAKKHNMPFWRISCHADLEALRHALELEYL
Target sequence (Q15475 whole entry, looked up): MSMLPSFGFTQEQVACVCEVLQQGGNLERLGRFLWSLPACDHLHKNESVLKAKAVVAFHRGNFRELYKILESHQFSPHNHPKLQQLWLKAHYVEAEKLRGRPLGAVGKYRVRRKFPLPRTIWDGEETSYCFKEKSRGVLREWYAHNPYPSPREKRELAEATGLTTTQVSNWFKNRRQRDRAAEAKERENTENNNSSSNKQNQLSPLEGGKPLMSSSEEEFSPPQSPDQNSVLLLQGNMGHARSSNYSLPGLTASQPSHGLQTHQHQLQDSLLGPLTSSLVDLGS
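GST-Six1 + His-Eya2 (5X stock: 250/500 nM); Tris pH 8.0, 300 mM NaCl, 0.05% BSA, 0.02% Tween 20; GSH donor/Ni acceptor beads; 1 h 37 °C dark; AlphaScreen readout.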
CtBP-E1A blk: blocks the CtBP interaction with E1A; AlphaScreen GST-E1A/His-CtBP binding, 1536-well; active compounds read low; activity change, % (no concentration beside the values); 340,000 tested, 0.49% active; AID 651724
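GST-E1A and His-tagged CtBP (125 nM each as 5X stock) were preincubated with pin-transferred compound for 2 h at 37 °C in the dark, then glutathione donor and nickel acceptor beads were added for 1 h before AlphaScreen reading.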
Numbers without * were called inactive; i = inactive; ? = inconclusive; / = not tested or not shown. Rule as the data show it, unless noted: active = activity change below about -65%; inconclusive = mostly about -30% to -63%; inactive = weaker than that. % is scaled to controls: 0 for no effect and ±100 for the full control effect.

SMILES | CCT modulator | Akt phos inh | Six1-Eya2 blk | CtBP-E1A blk
Cc1nc2ncccn2c1-c1csc(Nc2ccccc2)n1 | 1 | i | -80* | 7
O=C(Oc1ccc(C(=S)N2CCOCC2)cc1)c1ccc(Br)cc1 | 0 | i | -89* | 8
Cc1cccc(NC(=S)c2nc3ccccc3s2)c1 | -1 | i | -75* | -81*
CCC1(C)NC(C(=O)O)Cc2c1[nH]c1ccccc21 (stereo not given) | -40* | i | -1 | /
COCCNC(=O)CCn1c(=O)oc2ccccc21 | -2 | -109%* | 1 | 8
Cc1ccc(C)c(NC(=O)CSc2nncn2C)c1 | 0 | i | 14 | /
C=CCN(CC=C)C(=O)C1CCN(S(=O)(=O)c2ccc(N3CCCC3=O)cc2)CC1 | -1 | i | 1 | /
CC(C)n1nc(C(=O)Nc2ccc(-n3cnnn3)cc2)c2ccccc2c1=O | -31* | i | 2 | 1
Oc1c(N=Nc2ccccn2)ccc2ccccc12 | 0 | i | -97* | -95*
CCC(C)[C@H](NC(=O)OC(C)(C)C)C(=O)N/N=C/c1cccc2nccnc12 (stereo not given in full) | 1 | i | -16 | -27
Cc1cc(C)c(NC(=O)CCCC(=O)O)c(Cl)c1 | -50* | i | 1 | 7
CCOc1ccc(NC(=O)CN2CCN(CC(=O)Nc3ccc(F)cc3)CC2)cc1 | -7 | -117%* | -2 | 7
CCOc1ccc(N(CC(=O)NC2CCCCC2)C(=O)CCC(=O)Nc2nccs2)cc1 | -2 | i | 6 | 1
CC(C)C(=O)Nc1ccc(NC(=O)c2ccc3c(c2)OCO3)cc1 | 0 | i | -15 | /
CCOc1ccccc1C1c2[nH]c3ccccc3c2C[C@H]2C(=O)N(C3CC3)CC(=O)N12 (stereo not given in full) | -1 | i | -3 | -4
O=C(NNc1c2ccccc2nc2ccccc12)c1ccccc1Cl | -1 | i | -25 | -14
CCC(C)(C)n1nnnc1C(c1ccc(O)cc1)N1CCc2ccccc2C1 (stereo not given) | -4 | i | 1 | -7
CC1CCCC(N2CCN(S(=O)(=O)c3ccccc3)CC2)C1 (stereo not given) | -4 | i | 16 | -9
O=C(c1ccc(F)cc1Cl)N(Cc1ccco1)C1CCS(=O)(=O)C1 (stereo not given) | 10 | i | 0 | 4
COCc1c(C(=O)Nc2cccc(S(=O)(=O)N3CCCCC3)c2)oc2ccccc12 | -74* | i | 3 | -16
Cc1c(N=NC2=C(O)CCCC2=O)c(=O)n(-c2ccccc2)n1C | -5 | i | -79* | -92*
CC1(C(=O)Nc2cnc3ccccc3c2)CCN1C(=O)CCc1ccccc1 (stereo not given) | -1 | i | 1 | 4
CCCCC(=O)NC(c1ccccc1Cl)c1ccc2cccnc2c1O (stereo not given) | 0 | i | -67* | ?
CC(O)(c1cccc(F)c1)c1nc(-c2ccncc2)cs1 (stereo not given) | -31* | i | 5 | 3
NS(=O)(=O)c1ccc(CNC(=O)c2ccncc2)cc1 | -12 | i | -1 | -5
SMILES | CCT modulator | Akt phos inh | Six1-Eya2 blk | CtBP-E1A blk
COc1ccc(-n2c(NC(=O)c3ccco3)c(C#N)c3nc4ccccc4nc32)cc1 | -60* | i | 0 | 3
Cc1ccc(S(=O)(=O)Nc2cccc3cccnc23)cc1 | 1 | i | -71* | ?
COc1ccc(N2C(N)=NC(N)=NC23CCCC3)cc1 | -1 | -106%* | 8 | 4
COc1ccc(CN(C)C(=O)c2cnc(OC)cc2C(F)(F)F)c(OC)c1 | -1 | i | 1 | -5
COC(=O)c1sc(C(=O)OC)c(C(=O)OC)c1C(=O)OC | -2 | i | -1 | 9
COc1ccc(/C=C/C(=O)Oc2ccc(C)cc2)cc1 | 3 | i | -2 | -70*
CN(C)S(=O)(=O)c1cccc(NC(=O)COc2ccccc2C(=O)NCc2ccccc2)c1 | 0 | i | -3 | 3
COc1ccc(CN2CCNC(=O)C2CC(=O)NCc2cc(C)n(C)n2)c(F)c1 (stereo not given) | -8 | i | 0 | 0
CN(CCc1ccccc1)C(C(=O)Nc1ccc2c(c1)OCCO2)C1CC1 (stereo not given) | -1 | i | 31 | -13
Cn1c(=O)c2nc(NCc3ccccc3)sc2n(C)c1=O | 0 | i | -25 | -18
